This is part of a sample that, as a whole, favours compounds with a hit. Of some 83,000 tested, about 20% had one in any assay.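 48-hour exposure, single concentration, 96-well plates; percent growth endpoint where 0 means no net growth. Active: below 10.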 Values without a mark were called inactive. Calls of active or inactive are those of the source.
How the values were obtained:
Experiment in all cases: NCI-60 one-dose screen, 48 h (100 = growth as untreated, 0 = no growth, -100 = all killed)
Conditions in all cases: 10 µM unless noted
NCI-H23 lung = test system: NCI-H23 lung
NCI-H226 lung = test system: NCI-H226 lung
NCI-H322M lung = test system: NCI-H322M lung
HOP-62 NSCLC = test system: HOP-62 NSCLC
NCI-H460 lung = test system: NCI-H460 lung
HOP-92 NSCLC = test system: HOP-92 NSCLC
NCI-H522 lung = test system: NCI-H522 lung
A549/ATCC NSCLC = test system: A549/ATCC NSCLC
786-0 renal = test system: 786-0 renal
COLO 205 colon = test system: COLO 205 colon

Compound	growth (NCI-H23 lung)	growth (NCI-H226 lung)	growth (NCI-H322M lung)	growth (HOP-62 NSCLC)	growth (NCI-H460 lung)	growth (HOP-92 NSCLC)	growth (NCI-H522 lung)	growth (A549/ATCC NSCLC)	growth (786-0 renal)	growth (COLO 205 colon)
CCC/C(=N\NC(N)=O)C(OC)OC	99.9%	108%	109%	109%	109%	68.4%	79.9%	93.6%	99.4%	110%
CC1(C)OC(=O)C(=Cc2cccc(Br)c2)C(=O)O1	103%	96.2%	113%	88.1%	105%	85.8%	77.5%	87.9%	109%	104%
CCOC(=O)C/C(=N\Nc1cc(=O)[nH]c2ccc(Cl)cc12)C(=O)OCC	95.3%	98.2%	91.3%	101%	103%	87.5%	105%	100%	106%	121%
N=C(N)c1ccc(-c2ccc(-c3ccc(F)cc3)s2)s1	-62.6% (active)	90.4%	-29.7% (active)	57%	-64.9% (active)	28.5%	-72% (active)	-65.8% (active)	-57.5% (active)	-80.6% (active)
CN(C)c1ccc(C(=NO)c2ccc(N(C)C)cc2)cc1	47.3%	78.5%	81.3%	46.2%	7.18% (active)	37.8%	-25.8% (active)	31.4%	57.3%	42.8%
CCCCCCCCn1ccc2cc(NC(=O)Cn3cc(CN4CCN(CC)CC4)nn3)ccc21	105%	98.3%	78.3%	89.8%	13.8%	54.7%	86.9%	64%	57.9%	-70.2% (active)
Cc1cc(N2CCCCC2)nc(N2CCN(CC(=O)Nc3ccc4c(ccn4Cc4ccccc4)c3)CC2)n1	59.2%	65.1%	83%	67.1%	56.5%	23.6%	65.1%	49.2%	68.6%	48.2%
COc1ccc(C(O)c2cc3c(N)c(C(=O)Nc4cccc(Cl)c4)sc3nc2C)cc1 (stereo not given)	37.8%	29.5%	46.6%	26.6%	1.28% (active)	74%	14.6%	21.2%	31.5%	3.71% (active)
COc1ccc(/C=C/C(=O)c2cc3c(N)c(C(=O)Nc4ccc(OC)cc4)sc3nc2C)cc1	32.7%	49.4%	36.4%	49.2%	-6.51% (active)	97.7%	-29.6% (active)	13.5%	27.7%	-47.7% (active)
COc1ccc(NC(=O)c2sc3nc(C)c(C(O)c4ccccc4)cc3c2N)cc1 (stereo not given)	28.7%	57.9%	56.8%	28.2%	10.1%	78.9%	10.2%	24.9%	40.7%	-5.84% (active)
CC(C)c1ccc(NC(=O)Nc2ccc(NC(=O)c3ccccc3N)cc2)cc1	59.5%	74.3%	55%	22.6%	22.7%	74.2%	26.8%	50%	8.19% (active)	61.8%
Cc1ccc(-c2nc(C#N)c(S(=O)(=O)NCCO)o2)cc1	82.3%	86.6%	92%	90.4%	88.6%	66.1%	-4.75% (active)	90%	61.3%	43.1%
C#CCOc1cccc(-c2ncc3cc(NC(=O)CCl)ccc3n2)c1	-13.8% (active)	2.41% (active)	69.4%	-5.99% (active)	27.8%	14.2%	-72.2% (active)	73.4%	-81.4% (active)	-77.7% (active)
CNC(=O)c1c(NC(=O)c2ccc(C(C)(C)C)cc2)sc2c(CN(C)C)c(O)ccc12	27%	95%	17.1%	8.39% (active)	-72.5% (active)	19%	75.9%	17.7%	-76.9% (active)	-68.5% (active)
Oc1c(I)cc(-c2nc3ccccc3s2)cc1CN(Cc1ccccn1)Cc1ccccn1	18.3%	10.5%	15.9%	15.7%	1.59% (active)	0.23% (active)	4.12% (active)	4.74% (active)	2.78% (active)	14.3%
N=c1c2c(=N)n3c(nc2nc2n1-c1ccccc1Sc1ccccc1-2)sc1cc(Cl)ccc13	7.38% (active)	32.9%	47.1%	76.8%	13.8%	-14.1% (active)	4.09% (active)	14%	30%	44.8%
Cc1nn(-c2ccccc2)c(/N=C/N(C)C)c1/C=C/C(=O)c1ccc(Cl)cc1	96.9%	98.3%	101%	93.2%	103%	78%	78.4%	108%	103%	110%
COc1ccc(-c2oc(=O)ccc2-c2cc(OC)c(OC)c(OC)c2)cc1O	49%	64.1%	41.6%	-15.8% (active)	4.04% (active)	103%	-0.118% (active)	26%	20.5%	45.2%
Cn1cccc1/C=C1\C(=O)Nc2ccccc21	66.9%	104%	87.9%	86.8%	89.1%	97.2%	101%	101%	96.6%	121%
COc1ccc(Cc2cnc(NC(=O)c3sc4ccccc4c3Cl)s2)cc1	28.4%	49.7%	50.8%	26.3%	4.16% (active)	79.8%	-14.2% (active)	24.4%	36.7%	10.2%
CC(C)CSc1oc(-c2ccccc2)nc1S(=O)(=O)c1ccccc1	83.4%	75.7%	99%	94.4%	97.2%	45.8%	70.8%	79.8%	87%	109%
COc1ccc(/C=C/C(=O)c2cc3c(N)c(C(=O)Nc4ccccc4C)sc3nc2C)cc1	36.1%	53.3%	35.7%	32.6%	1.23% (active)	79.2%	-28.4% (active)	20.1%	21.3%	-30.3% (active)
COc1ccc(Nc2ncc(C(N)=O)c(NCCCNC(=O)C3CCC3)n2)cc1	76.9%	62.7%	79%	35.9%	68.6%	60.6%	77.1%	83.1%	74.1%	3.6% (active)
COc1cccc(/C=C2\COc3ccc(O)cc3C2=O)c1	93.7%	105%	106%	95%	99.6%	91.9%	56.1%	87.4%	78.3%	97.9%
CC(=O)N/C(=C1/OC(C(O)C(O)C(O)CO)CN1C)[P+](c1ccccc1)(c1ccccc1)c1ccccc1 (stereo not given)	106%	97.6%	95.1%	91.4%	108%	101%	93.5%	102%	102%	107%
O=C1CCCc2nc3sc4c(=O)n(-c5ccccc5Cl)nnc4c3cc21	101%	89.1%	101%	94.3%	100%	94.9%	74.5%	80%	86.6%	105%

Reference: PubChem BioAssay (NCI)
